Source: PubChem BioAssay (NCATS)
Results filed as inconclusive are left out. The source made the active and inactive calls. The call rests on the fitted dose curve; in most records, active means well fitted curve in the direction sought with a large enough effect; inconclusive means small, poorly fitted or top-dose-only effect, or another doubt; inactive means no such curve, though single readings can be large; an effect the other way counts as inactive or inconclusive.

How the values were obtained:
[1] = molecular target: Nuclear receptor subfamily 1 group I member 3 (Homo sapiens) (UniProt Q14994); test: Primary qHTS for antagonist of constitutive androstane receptor (CAR) against the NCATS DSHEA and TCM libraries (AID 1794836); further: series mostly up to about 40 µM
Nuclear receptor subfamily 1 group I member 3 (Homo sapiens), sequence (Q14994 whole entry, looked up): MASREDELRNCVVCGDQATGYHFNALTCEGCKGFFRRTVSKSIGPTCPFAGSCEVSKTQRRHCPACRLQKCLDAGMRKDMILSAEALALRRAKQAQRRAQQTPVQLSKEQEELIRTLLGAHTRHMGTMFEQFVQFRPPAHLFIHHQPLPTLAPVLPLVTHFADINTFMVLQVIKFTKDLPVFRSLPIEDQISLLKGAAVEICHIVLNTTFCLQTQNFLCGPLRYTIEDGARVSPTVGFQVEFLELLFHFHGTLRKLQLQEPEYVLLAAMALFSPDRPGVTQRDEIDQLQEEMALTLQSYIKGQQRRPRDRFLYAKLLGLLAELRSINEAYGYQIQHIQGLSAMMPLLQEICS
Outline: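 HepG2 cells stably carrying hCAR and a CYP2B6 luciferase reporter (2,500 cells/well) attached for 5 h, then received compounds with 48 uM CITCO for 24 h at 37C. ONE-Glo luminescence read antagonism; CellTiter-Fluor (405/540 nm) gave viability.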

[2] = KB-8-5-11 P-gp reporter qHTS against the NCATS DSHEA and TCM libraries (AID 1919977); further: 0% is about no effect
Outline: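 CellTiter-Glo luminescence after ~72 h exposure at 37C gave viability of KB-8-5-11 cells, the P-gp-overexpressing subline. Substances were titrated; colchicine was omitted from assay medium.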

[3] = S16 Schwann cell PMP22 intronic element firefly luciferase assay (AID 624032);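 further: series mostly up to about 58 µM; plate controls were DMSO for no effect and PTC124 positive control mean for full effect; nearly all actives have a fitted effect of over 30% in size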
Outline: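 Rat S16 Schwann cells stably carrying a PMP22 intronic element-driven Fluc reporter were seeded overnight, then exposed to compounds for 24 h at 37 °C. Luminescence was normalized to PTC124 (positive control) and DMSO (0% activity).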

[4] = Viability counterscreen for antagonist of constitutive androstane receptor (CAR) against the NCATS DSHEA and TCM libraries (AID 1794837);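 further: compound exposure lasted 24 h before viability reading; 0% is about no effect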
Outline: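 Cell viability, CellTiter-Fluor, Ex/Em 405/540 nm, 1 h at 37C. HepG2-CYP2B6-hCAR, 2,500 cells/well; cpds + CITCO 48 uM final (antagonist mode), 24 h, 37C/5% CO2.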

[5] = Viability counterscreen for agonist of constitutive androstane receptor (CAR) against the NCATS DSHEA and TCM libraries (AID 1794838);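 further: HepG2 cells with CYP2B6 reporter and hCAR plus 0.75 µM PK11195 antagonist; 0% is about no effect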
Outline: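 Viability by CellTiter-Fluor fluorescence, 405/540 nm, after 1 h at 37C. HepG2-CYP2B6-hCAR cells were exposed 24 h to test substances in presence of 0.75 uM PK11195 (final).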

[6] = HepG2 viability counterscreen (readout 2: ATP content) against the NCATS DSHEA and TCM libraries (AID 1794840); further: 0% is about no effect
Outline: (§1)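 1,000 HepG2 cells/well, 4 h attach; compounds ~24 h, 37C/5% CO2. Readout 1: GF-AFC 25 uM final, 30 min, fluorescence 380/510 nm. Readout 2: CellTiter-Glo, 30 min RT, luminescence.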

[7] = HepG2 viability counterscreen (readout 1: protease activity) against the NCATS DSHEA and TCM libraries (AID 1794841);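 further: cells exposed to compounds for about 24 h before the protease read; 0% is about no effect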
Outline: as §1

[8] = molecular target: Cytochrome P450 3A4 (Homo sapiens) (UniProt P08684); test: qHTS for inhibitors of CYP3A4 against the NCATS DSHEA and TCM libraries (AID 1919971);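 further: on the % scale 0 is the no-effect control and ±100 the full control effect; inhibition lowers luminescence from luciferin made by CYP3A4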
Cytochrome P450 3A4 (Homo sapiens), sequence (P08684 whole entry, looked up, canonical isoform): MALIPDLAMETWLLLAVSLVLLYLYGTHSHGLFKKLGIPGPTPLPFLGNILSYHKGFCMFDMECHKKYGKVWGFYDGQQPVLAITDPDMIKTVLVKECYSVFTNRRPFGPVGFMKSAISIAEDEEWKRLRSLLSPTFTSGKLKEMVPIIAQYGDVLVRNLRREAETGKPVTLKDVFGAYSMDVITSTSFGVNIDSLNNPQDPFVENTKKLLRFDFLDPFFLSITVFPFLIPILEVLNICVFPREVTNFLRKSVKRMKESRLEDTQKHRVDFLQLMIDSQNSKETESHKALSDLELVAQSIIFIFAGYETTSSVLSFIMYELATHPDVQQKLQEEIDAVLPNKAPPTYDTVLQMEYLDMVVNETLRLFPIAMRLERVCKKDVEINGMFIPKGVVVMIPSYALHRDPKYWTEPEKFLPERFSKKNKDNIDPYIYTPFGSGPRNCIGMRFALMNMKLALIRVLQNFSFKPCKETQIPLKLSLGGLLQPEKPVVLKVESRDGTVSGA
Outline: (§2)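 Concentration-response screening with isoform-matched pro-luciferin substrates. The CYP reaction was initiated by NADPH regenerating solution and ran 30-45 min in darkness at room temperature.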

[9] = molecular target: Cytochrome P450 2C9 (Homo sapiens) (UniProt P11712); test: qHTS for inhibitors of CYP2C9 against the NCATS DSHEA and TCM libraries (AID 1919973);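 further: luminogenic pro-luciferin CYP2C9 substrate turned into luciferin with NADPH regeneration; series mostly up to about 34 µM; on the % scale 0 is the no-effect control and ±100 the full control effect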
Cytochrome P450 2C9 (Homo sapiens), sequence (P11712 whole entry, looked up): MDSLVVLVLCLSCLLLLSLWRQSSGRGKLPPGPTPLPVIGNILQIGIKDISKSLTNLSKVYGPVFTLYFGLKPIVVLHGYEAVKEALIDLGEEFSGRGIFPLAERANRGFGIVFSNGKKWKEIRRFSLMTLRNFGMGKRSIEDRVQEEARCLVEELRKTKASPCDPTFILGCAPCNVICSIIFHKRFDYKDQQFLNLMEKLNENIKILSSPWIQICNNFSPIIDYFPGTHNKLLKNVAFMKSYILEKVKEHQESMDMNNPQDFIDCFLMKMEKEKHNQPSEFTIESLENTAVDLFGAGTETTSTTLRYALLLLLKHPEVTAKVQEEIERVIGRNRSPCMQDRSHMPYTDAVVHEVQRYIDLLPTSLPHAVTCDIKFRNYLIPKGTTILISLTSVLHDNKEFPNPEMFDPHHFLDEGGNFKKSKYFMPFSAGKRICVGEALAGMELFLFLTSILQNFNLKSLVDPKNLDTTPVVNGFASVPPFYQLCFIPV
Outline: as §2

[10] = molecular target: Cytochrome P450 2C19 (Homo sapiens) (UniProt P33261); test: qHTS for inhibitors of CYP2C19 against the NCATS DSHEA and TCM libraries (AID 1919974);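 further: luminescence from luciferin released by CYP2C19 oxidation of a pro-luciferin substrate; on the % scale 0 is the no-effect control and ±100 the full control effect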
Cytochrome P450 2C19 (Homo sapiens), sequence (P33261 whole entry, looked up): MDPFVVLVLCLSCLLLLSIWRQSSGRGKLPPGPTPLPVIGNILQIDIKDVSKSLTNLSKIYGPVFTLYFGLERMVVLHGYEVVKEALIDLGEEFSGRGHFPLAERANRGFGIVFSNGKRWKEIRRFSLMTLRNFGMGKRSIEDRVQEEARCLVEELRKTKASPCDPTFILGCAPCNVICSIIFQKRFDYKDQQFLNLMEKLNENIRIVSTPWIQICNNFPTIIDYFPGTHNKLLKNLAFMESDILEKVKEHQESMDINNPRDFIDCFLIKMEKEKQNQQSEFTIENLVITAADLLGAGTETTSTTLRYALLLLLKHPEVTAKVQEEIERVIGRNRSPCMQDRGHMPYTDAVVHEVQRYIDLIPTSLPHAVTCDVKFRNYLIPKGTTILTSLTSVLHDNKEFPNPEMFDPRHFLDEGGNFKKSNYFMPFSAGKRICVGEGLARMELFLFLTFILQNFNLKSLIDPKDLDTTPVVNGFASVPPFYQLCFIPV
Outline: as §2

[11] = KB-3-1 P-gp reporter qHTS against the NCATS DSHEA and TCM libraries (AID 1919975); further: 0% is about no effect
Outline: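 CellTiter-Glo luminescence viability readout; KB-3-1 parental cells, 500/well, attached ~4 h, then compound for ~72 h, 37C, 5% CO2. Bortezomib intraplate control.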

[12] = qHTS Counterscreen for compound interference against the NCATS DSHEA and TCM libraries (AID 1919978); conditions: firefly luciferase detection reagent interference, luminescence;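 further: compounds preincubated with 1 µM D-luciferin or buffer before detection reagent; % of control where 0% means no effect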
Outline: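 Luminescence counterscreen for detection-kit interference: compounds at 19.5 nM–39.8 uM final, 15 min RT with 1 uM D-luciferin or buffer only; detection reagent added, 30 min RT, then read.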

[13] = Dual reporter qHTS for agonist of Pregnane X Receptor (hPXR) against the NCATS DSHEA and TCM libraries: Fluorescence readout (AID 1920058); further: 0% is about no effect
Outline: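 Cells were plated at 2000 per well and allowed to attach for 5 h. Test substances were pinned in and incubated roughly 24 h. CellTiter-Fluor was then added and fluorescence measured after 1 h.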

[14] = molecular target: Nuclear receptor subfamily 1 group I member 2 (Homo sapiens) (UniProt O75469); test: Dual reporter qHTS for antagonist of Pregnane X Receptor (hPXR) against the NCATS DSHEA and TCM libraries: Luminescence Readout (AID 1920060);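 further: HepG2 cells carrying hPXR luciferase reporter stimulated with rifampicin at 2 µM; 0% is about no effect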
Nuclear receptor subfamily 1 group I member 2 (Homo sapiens), sequence (O75469 whole entry, looked up): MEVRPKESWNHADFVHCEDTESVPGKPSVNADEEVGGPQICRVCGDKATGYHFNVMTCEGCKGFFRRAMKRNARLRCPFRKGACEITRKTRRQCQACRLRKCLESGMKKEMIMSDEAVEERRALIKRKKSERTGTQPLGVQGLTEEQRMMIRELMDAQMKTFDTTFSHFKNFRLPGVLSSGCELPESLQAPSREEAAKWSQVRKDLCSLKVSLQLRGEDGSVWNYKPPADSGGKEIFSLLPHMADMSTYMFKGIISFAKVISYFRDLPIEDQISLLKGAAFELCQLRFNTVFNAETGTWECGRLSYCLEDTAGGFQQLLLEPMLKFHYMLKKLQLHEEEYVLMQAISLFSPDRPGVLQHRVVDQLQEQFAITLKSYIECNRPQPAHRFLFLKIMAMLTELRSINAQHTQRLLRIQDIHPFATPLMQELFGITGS
Outline: (§3)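 HepG2 hPXR-Luc, 2000 cells/well, charcoal-stripped FBS medium; 5 h attach; RIF 2 uM final; 24 h 37C/5% CO2; CellTiter-Fluor 1 h, fluor 405/540; ONE-Glo 30 min RT, lum.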

[15] = Dual reporter qHTS for antagonist of Pregnane X Receptor (hPXR) against the NCATS DSHEA and TCM libraries: Fluorescence Readout (AID 1920061); further: 0% is about no effect
Outline: as §3

COC1=C(OC)C(=O)C(C/C=C(\C)CC/C=C(\C)CC/C=C(\C)CC/C=C(\C)CC/C=C(\C)CC/C=C(\C)CC/C=C(\C)CC/C=C(\C)CC/C=C(\C)CCC=C(C)C)=C(C)C1=O
inactive: Potency [1] | Potency [2]

C=C1C[C@@]23CC[C@H]4[C@@](C)(CCC[C@@]4(C)C(=O)O[C@@H]4O[C@H](CO)[C@@H](O)[C@H](O)[C@H]4O[C@@H]4O[C@H](CO)[C@@H](O)[C@H](O)[C@H]4O)[C@@H]2CC[C@]1(O[C@@H]1O[C@H](CO)[C@@H](O)[C@H](O)[C@H]1O[C@@H]1O[C@H](CO)[C@@H](O)[C@H](O)[C@H]1O)C3
inactive: Potency [1] | Potency [2]

C[S+](CC[C@H](N)C(=O)O)C[C@H]1O[C@@H](n2cnc3c(N)ncnc32)[C@H](O)[C@@H]1O (stereo partly specified)
inactive: Potency [3] | Potency [1] | Potency [2]

CC[C@H](CC[C@@H](C)[C@H]1CCC2C3CCC4C[C@@H](O)CC[C@]4(C)C3CC[C@@]21C)C(C)C (stereo partly specified)
inactive: Potency [1] | Potency [2]

CCCCC[C@H](O)CC(=O)CCc1ccc(O)c(OC)c1
inactive: Potency [1] | Potency [2]

C[C@@H]1CC[C@]2(C)CC[C@]3(C)C(=CC(=O)C4[C@@]5(C)CC[C@@H](O)[C@](C)(C(=O)O)C5CC[C@]43C)C2[C@H]1C (stereo partly specified)
inactive: Potency [1] | Potency [2]

COC1=C[C@@]23CCN(C)[C@H](Cc4ccc(OC)c(O)c42)C3=CC1=O
inactive: outcome [4] | outcome [5] | outcome [6] | outcome [7] | Potency [8] | Potency [9] | Potency [10] | outcome [11] | Potency [2] | max response [12] -3.14% | outcome [13] | outcome [14] | outcome [15]
